Reference: PubChem BioAssay (Tox21)
Inconclusive results are not listed. Where a call stands in place of a potency, no number is given. Active and inactive are the calls of the source. Calls come from the whole dose curve; as a rule, active = well fitted inhibition curve with a large enough effect in the repeat runs; inconclusive = weak or mixed curves; inactive = no such curve, though single readings can be large or run the other way.
Potency is the fitted concentration of half-maximal effect.

What follows are molecules tested against Cytochrome P450 2C19 (Homo sapiens) (UniProt P33261) (assay: Cytochrome P450 Family 2 Subfamily C Member 19 (CYP2C19) small molecule antagonists: luciferase reporter qHTS assay (AID 1671197; note: nearly all actives have a fitted effect of over 65% in size)). Settings: P450-Glo CYP2C19 enzyme, luciferin luminescence, 1 h; series mostly up to 52.9 µM.
Cytochrome P450 2C19 (Homo sapiens), sequence (P33261 whole entry, looked up): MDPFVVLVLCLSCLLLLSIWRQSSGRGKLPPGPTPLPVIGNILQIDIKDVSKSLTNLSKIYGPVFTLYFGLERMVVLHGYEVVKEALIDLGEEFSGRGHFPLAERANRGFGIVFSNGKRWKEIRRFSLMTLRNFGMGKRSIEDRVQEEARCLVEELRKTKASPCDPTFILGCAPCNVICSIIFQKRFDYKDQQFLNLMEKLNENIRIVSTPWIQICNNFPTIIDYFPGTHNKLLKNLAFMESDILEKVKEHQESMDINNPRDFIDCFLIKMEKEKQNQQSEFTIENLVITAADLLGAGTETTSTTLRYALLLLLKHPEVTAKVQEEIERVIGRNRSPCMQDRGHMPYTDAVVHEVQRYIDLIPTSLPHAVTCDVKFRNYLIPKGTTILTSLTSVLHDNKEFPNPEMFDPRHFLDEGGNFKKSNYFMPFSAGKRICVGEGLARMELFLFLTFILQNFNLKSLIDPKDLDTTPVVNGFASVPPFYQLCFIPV
From the text: National Center for Advancing Translational Sciences [NCATS]
U.S. Environmental Protection Agency [EPA]
National Institutes of Environmental Health Sciences [NIEHS]
National Toxicology Program [NTP]
U.S. Food and Drug Administration [FDA]
Cytochrome P450 (CYP) enzymes are membrane-bound hemeproteins that play a key role in metabolism of drugs and xenobiotics. Evaluation of the effect of chemicals on CYP isozymes is useful to minimize the adverse drug reactions and toxicities in drug development process. Tox21 chemicals were tested for their effect on CYP enzyme activities by using P450-Glo (TM) screening systems (Promega Corporation, Madison, WI). These systems provide a luminescent method containing proluciferin substrates and are converted to luciferin products by CYP isozymes. The luciferin products formed are detected with a luciferin detection reagent, and the amount of light produced is proportional to CYP activity. P450-Glo (TM) CYP2C19 screening system (Catalog. No. V9880) was used to detect the compounds that interfere in CYP2C19 activity. The positive control compound used for CYP2C19 assay is ketoconazole (Sigma-Aldrich, St. Louis, MO).
Tox21 Assay Protocol Summary:
Two ul of enzyme-substrate mix was dispensed into medium binding white/solid 1536-well plates (Greiner Bio-One North America Inc., Monroe, NC) using a BioRaptr Flying Reagent Dispenser (FRD, Beckman Coulter, Brea, CA). Compounds dissolved in DMSO and positive control (ketoconazole) were transferred to the assay plates at 23 nl using a Pintool station (Wako, San Diego, CA). The assay plates were incubated at room temperature for 10 min. Then 2 ul of NADPH regeneration solution was added to each well of the assay plates using an FRD and incubated at 37C for 1 h. The reaction was stopped by adding 4 ul of detection reagent using an FRD and after 20 min incubation at room temperature the luminescence signal was measured using a ViewLux plate reader (Perkin Elmer, Shelton, CT). Data were expressed as relative luminescence units.
For C=C(C)CCCC(C)CCO (stereo not given), the Potency was 39.9 µM (active).
O=C(O)C[C@H](NC(=O)OCc1ccccc1)C(=O)O was tested, and the Potency was “inactive”.
With Cc1ccccc1N=C(N)Nc1ccccc1C the Potency was “inactive”.
CCC(C)COC(=O)CC(C)C (stereo not given) was tested, and the Potency was “inactive”.
In the case of C=C(C)C(=O)OCCOCCOC(=O)C(=C)C, the Potency is reported as 8.94 µM (active).
With C=C(C)[C@@H]1CCC2=CCC[C@@H](C)[C@]2(C)C1 the Potency was 11.2 µM (active).
In the case of CCCC(=O)C(=O)O, the Potency is reported as “inactive”.
With O=C(/C=C/c1ccc(O)c(O)c1)O[C@@H]1C[C@@](OC(=O)/C=C/c2ccc(O)c(O)c2)(C(=O)O)C[C@@H](O)[C@@H]1O the Potency was 12.3 µM (active).
In the case of C[C@@H](O)[C@H]1C(=O)N2C(C(=O)O)=C([C@H]3CCCO3)S[C@H]12, the Potency is reported as “inactive”.
For Cc1cc(O)ccc1O, the Potency was 25.5 µM (active).
CC1CC(C)C(=O)C1=O (stereo not given) was tested, and the Potency was “inactive”.
With CC1(C)[C@H](C(=O)O)N2C(=O)C[C@H]2S1(=O)=O the Potency was 30.9 µM (active).
With CCCCCCCCC(CCCCCC)C(=O)O (stereo not given) the Potency was 35.6 µM (active).
In the case of C=Cc1ccc(S(=O)(=O)O)cc1, the Potency is reported as “inactive”.
For Oc1c(I)cc(I)c2cccnc12, the Potency was “inactive”.
In the case of CCC(=O)C1CC(C(C)C)CC=C1C (stereo not given), the Potency is reported as 35.6 µM (active).
For Cc1ccc(CO)cc1, the Potency was “inactive”.
For CCOc1ccc(Cc2nccc3cc(OCC)c(OCC)cc23)cc1OCC, the Potency was 7.76 µM (active).
In the case of CN1CCCC(CC2c3ccccc3Sc3ccccc32)C1 (stereo not given), the Potency is reported as 7.76 µM (active).
For O=C(O)c1cccc(-c2noc(-c3ccccc3F)n2)c1, the Potency was 0.776 µM (active).
For CC(C)(C)C(=O)C(=O)O, the Potency was “inactive”.
With NC(=O)c1ccncc1 the Potency was “inactive”.
For Cc1cc2c(OCC(CNC(C)(C)C)OC(=O)c3ccccc3)cccc2[nH]1 (stereo not given), the Potency was 38.9 µM (active).
In the case of CC1=Nc2ccc3ccccc3c2C1(C)C, the Potency is reported as 8.94 µM (active).
For Nc1ccc(N=Nc2ccccc2)c(N)c1, the Potency was 24.7 µM (active).
In the case of C[C@H]1c2cccc(O)c2C(O)=C2C(=O)[C@]3(O)C(O)=C(C(N)=O)C(=O)[C@@H](N(C)C)[C@@H]3[C@@H](O)[C@@H]21, the Potency is reported as “inactive”.
With O=C=Nc1ccc(Cl)c(Cl)c1 the Potency was “inactive”.
In the case of N#CCCN(CCO)CCO, the Potency is reported as “inactive”.
In the case of CCCCCCCC/C=C\CCCCCCCCCCCC(=O)O, the Potency is reported as “inactive”.
With O=c1cc(-c2ccccc2)oc2ccc3ccccc3c12 the Potency was 3.56 µM (active).
For O=[N+]([O-])c1ccc(Nc2ccc(Nc3ccccc3)c(S(=O)(=O)O)c2)c([N+](=O)[O-])c1, the Potency was “inactive”.
In the case of CC(=O)Nc1cc(S(=O)(=O)O)cc2cc(S(=O)(=O)O)c(N=Nc3ccccc3)c(O)c12, the Potency is reported as 39.9 µM (active).
For CN1CCCN=C1COC(=O)C(O)(c1ccccc1)C1CCCCC1 (stereo not given), the Potency was “inactive”.
With CCOC(=O)/C=C/C(=O)OCC the Potency was “inactive”.
CC(C)=CCC/C(C)=C/CC/C(C)=C/CCC(=O)OC/C=C(\C)CCC=C(C)C was tested, and the Potency was “inactive”.
For CCOc1ccccc1O[C@H](c1ccccc1)[C@H]1CNCCO1, the Potency was “inactive”.
With O=[N+]([O-])c1ccc(O/N=C/c2cc(Br)c(O)c(Br)c2)c([N+](=O)[O-])c1 the Potency was 79.3 µM (active).
With C[C@@]12CCC[C@H]1[C@@H]1CC[C@H]3C[C@@H](O)CC[C@]3(C)[C@H]1CC2 the Potency was 7.76 µM (active).
For OC[C@H]1O[C@@H](n2cnc3c(=S)nc[nH]c32)[C@H](O)[C@@H]1O, the Potency was 7.76 µM (active).
In the case of O=C(Cn1ccnc1[N+](=O)[O-])NCCO, the Potency is reported as “inactive”.
